Measurements as given in PubChem BioAssay (NCATS).
Inconclusive results are not listed. The source made the active and inactive calls. The call rests on the fitted dose curve; in most records, active means well fitted inhibition curve with a large enough effect; inconclusive means small, poorly fitted or top-dose-only effect; inactive means flat fitted curve, though single readings scatter.

Assays:
Test in all cases: qHTS profiling for inhibitors of Plasmodium falciparum proliferation (AID 504749); further: nearly all actives have a fitted effect of over 60% in size
Details in all cases: P. falciparum in erythrocytes, SYBR Green DNA, 72 h; series mostly up to 28.7 µM
7G8 = system: 7G8
In short: (§1)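 In a 72 h erythrocytic culture (37 C, humidified, 5% CO2) at 2.5% hematocrit and 0.3% starting parasitemia, compounds were tested; SYBR Green I in detergent lysis buffer stained parasite DNA overnight.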

AA1029 = system: AA1029
In short: as §1

AS120 = system: AS120
In short: as §1

ATS189 = system: ATS189
In short: as §1

ATS95 = system: ATS95
In short: as §1

C2A = system: C2A
In short: as §1

CP185 = system: CP185
In short: as §1

CP191 = system: CP191
In short: as §1

CP192 = system: CP192
In short: as §1

CP194 = system: CP194
In short: as §1

CP201 = system: CP201
In short: as §1

CP203 = system: CP203
In short: as §1

CP211 = system: CP211
In short: as §1

CP215 = system: CP215
In short: as §1

CP217 = system: CP217
In short: as §1

CP237 = system: CP237
In short: as §1

CP238 = system: CP238
In short: as §1

CP247 = system: CP247
In short: as §1

CP250 = system: CP250
In short: as §1

CP252 = system: CP252
In short: as §1

Measured: Potency

CC1C(=O)CC2C3(C)CCC2(C(C)C(=O)O)C(=O)C13 (stereo not given)
inactive: all assays above

Cc1nc(NS(=O)(=O)c2ccc(N)cc2)nc(C)c1Br
inactive: all assays above

CC(C)CCCC(C)NC(C)C (stereo not given)
inactive: all assays above

COc1cc(S(C)=O)ccc1-c1nc2ncccc2[nH]1 (stereo not given)
inactive: all assays above

COC(=O)CC[C@H](N)C(=O)O
inactive: all assays above

O=C(O)c1cc(N=Nc2ccc(O)c(C(=O)O)c2)ccc1O
inactive: all assays above

NC(=O)[C@H]1O[C@@H](O)[C@H](O)[C@@H](O)[C@@H]1O
inactive: all assays above

CC(O)CN(C)C (stereo not given)
inactive: all assays above

C=CCN1CCCC1CNC(=O)c1cc(S(N)(=O)=O)cc(OC)c1OC (stereo not given)
inactive: all assays above

O=C1[O][Bi][O]c2ccccc21
inactive: all assays above

CN(Cc1ccccc1)Cc1ccccc1
inactive: all assays above

CC1CCCCN1CCCOC(=O)c1ccccc1 (stereo not given)
inactive: all assays above

O[C@@H]([C@H](O)[C@H](O)CBr)[C@H](O)CBr
inactive: all assays above

FC(F)(F)C(F)(F)C(F)(F)C(F)(F)C(F)(F)F
inactive: all assays above

CC(C)=CCC/C(C)=C/CC/C(C)=C/CC/C=C(\C)CC/C=C(\C)CCC=C(C)C
inactive: all assays above

CCCc1ccc(C(=O)O)cc1
inactive: all assays above

OCC1(CO)COC(C(Cl)(Cl)Cl)OC1
inactive: all assays above

Oc1cc(O)cc(O)c1
inactive: all assays above

CCCCC[C@H](O)/C=C/[C@H]1[C@H](O)CC(=O)[C@@H]1C/C=C\CCCC(=O)O
inactive: all assays above

O=C1CCC(=O)N1CO
inactive: all assays above

CN1CCC(OC(=O)C(Oc2ccc(Cl)cc2)Oc2ccc(Cl)cc2)CC1
inactive: all assays above

O=C(NCCNCC(O)COc1ccc(O)cc1)N1CCOCC1 (stereo not given)
inactive: all assays above

O=C1N=C2SCCN2C(=O)C1Cc1ccc(Cl)cc1 (stereo not given)
inactive: all assays above

O=S(=O)(O)CC(S)CS (stereo not given)
inactive: all assays above

CCC(O)c1ccccc1 (stereo not given)
inactive: all assays above

C=Cc1ccc(S(=O)(=O)O)cc1
inactive: all assays above

O=C(O)[C@H]1CN(C/C=C/P(=O)(O)O)CCN1
inactive: all assays above
